The panel holds about 79,000 compounds, 15% with a hit somewhere; the sample as a whole holds those more often. The source made the active and inactive calls. Cut-off read from the data, not from the text of the source: active = growth inhibition above about 70%; inactive = the rest.
How the values were obtained:
[1] = NCI Yeast Anticancer Drug Screen. Data for the rad52 strain (AID 147);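 note: 0% = growth of vehicle-treated control cultures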; conditions: S. cerevisiae rad52 mutant growth inhibition, hits give high values
Procedure, shortened: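 Here a repair-compromised yeast strain receives each compound; its growth is then quantified and normalised to vehicle-only controls.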

[2] = NCI Yeast Anticancer Drug Screen. Data for the wt1 strain (AID 149);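 note: 0% = growth of vehicle-treated wt1 cultures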; conditions: S. cerevisiae wt1 strain (SPY 50644) growth inhibition, hits give high values
Procedure, shortened: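 Yeast wt1 strain exposed to compounds; growth inhibition measured relative to vehicle-treated controls.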

[3] = NCI Yeast Anticancer Drug Screen. Data for the rad50EPP+ strain (AID 151);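 note: 0% = growth of vehicle-treated control cultures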; conditions: S. cerevisiae rad50 mutant strain, hits give high values
Procedure, shortened: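 Read-out is yeast growth inhibition relative to vehicle; cells used were the rad50EPP+ strain.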

[4] = NCI Yeast Anticancer Drug Screen. Data for the mgt1 strain (AID 153); conditions: S. cerevisiae mgt1 mutant growth inhibition, hits give high values
Procedure, shortened: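 Measured: inhibition of mgt1 yeast growth by compound, normalized to vehicle-treated cultures.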

[5] = NCI Yeast Anticancer Drug Screen. Data for the rad50 strain (AID 155);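 note: 0% = growth of vehicle-only cultures of the same strain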; conditions: S. cerevisiae rad50 strain growth inhibition, hits give high values
Procedure, shortened: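 Yeast carrying a defined DNA repair defect were exposed to test compounds, and growth was compared with vehicle-treated controls to give percent inhibition.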

[6] = NCI Yeast Anticancer Drug Screen. Data for the mec2-1 strain (AID 157); conditions: S. cerevisiae mec2-1 strain, hits give high values
Procedure, shortened: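 Using mec2-1 yeast: add compound, measure growth, express inhibition versus vehicle-treated cultures.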

[7] = NCI Yeast Anticancer Drug Screen. Data for the rad14 strain (AID 159);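 note: 0% = growth of vehicle-treated control cultures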; conditions: S. cerevisiae rad14 strain growth inhibition, hits give high values
Procedure, shortened: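 Yeast cells carrying a defined DNA-repair defect were exposed to compounds, and growth inhibition was calculated relative to vehicle-treated control cultures.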

[8] = NCI Yeast Anticancer Drug Screen. Data for the sgs1 mgt1 strain (AID 161);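 note: 0% = growth of cultures given vehicle only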; conditions: S. cerevisiae sgs1 mgt1 strain, hits give high values
Procedure, shortened: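 Compounds are added to genetically altered yeast, and growth is compared with cultures given vehicle alone to give percent inhibition.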

[9] = NCI Yeast Anticancer Drug Screen. Data for the CLN2oe strain (AID 163);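 note: 0% = growth of vehicle-only control cultures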; conditions: S. cerevisiae CLN2oe strain, hits give high values
Procedure, shortened: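 Whole-cell yeast growth assay. A strain engineered for altered cell-cycle control received compound, and inhibition relative to vehicle-treated cultures was recorded.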

[10] = NCI Yeast Anticancer Drug Screen. Data for the cln2 rad14 strain (AID 165);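 note: 0% = growth equal to vehicle treated cultures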; conditions: S. cerevisiae cln2 rad14 strain, hits give high values
Procedure, shortened: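 Yeast strain cln2 rad14, bearing defects in cell cycle control and DNA repair, serves as the test system; values reflect growth inhibition compared with vehicle.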

[11] = NCI Yeast Anticancer Drug Screen. Data for the bub3 strain (AID 167); conditions: S. cerevisiae bub3 mutant strain, hits give high values
Procedure, shortened: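 Compounds were applied to a genetically altered yeast strain carrying a cell-cycle control defect. Growth inhibition was scored against vehicle-treated controls.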

[12] = NCI Yeast Anticancer Drug Screen. Data for the wt2 strain (AID 169);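 note: 0% = growth of vehicle-treated yeast cultures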; conditions: S. cerevisiae wt2 strain growth inhibition, hits give high values
Procedure, shortened: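 Treated yeast vs. vehicle-treated yeast: growth inhibition determined.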

[13] = NCI Yeast Anticancer Drug Screen. Data for the mlh1 strain (AID 171);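 note: 0% = growth of vehicle-treated control cultures of the same strain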; conditions: S. cerevisiae mlh1 strain growth inhibition, hits give high values
Procedure, shortened: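 A yeast strain with a defined genetic lesion serves as the test organism. Cultures receive compound or vehicle, and growth is measured.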

[14] = NCI Yeast Anticancer Drug Screen. Data for the sgs1 strain (AID 173);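 note: 0% = growth of vehicle-only control cultures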; conditions: S. cerevisiae sgs1 mutant, hits give high values
Procedure, shortened: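 A genetically defined yeast mutant is incubated with the test compound, and its growth is compared to that of the same strain given vehicle.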

[15] = NCI Yeast Anticancer Drug Screen. Data for the mlh1 rad18 strain (AID 175); conditions: S. cerevisiae mlh1 rad18 strain growth inhibition, hits give high values
Procedure, shortened: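 Steps: expose repair-defective yeast to compound; measure growth; express inhibition against vehicle-treated controls.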

[16] = NCI Yeast Anticancer Drug Screen. Data for the rad18 strain (AID 177); conditions: S. cerevisiae rad18 mutant growth inhibition, hits give high values
Procedure, shortened: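 Measured value is growth inhibition of a yeast strain bearing a DNA repair alteration, referenced to vehicle-treated cells.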

[17] = at 5.0 µM (retest, dose inferred, filed as 0.5)
[18] = at 50.0 µM (retest, dose inferred, filed as 5.0)

Measured: growth inhibition

Brc1ccc(-c2cc3c(cc2C2SCCS2)OCO3)cc1
inactive: [1]; at 1.2 µM -21% | [1]; at 3.7 µM -21% | [1]; at 11.0 µM -16% | [1]; at 33.0 µM 8% | [1]; at 100.0 µM 27% | [2]; at 1.2 µM -24% | [2]; at 3.7 µM -17% | [2]; at 11.0 µM -26% | [2]; at 33.0 µM -14% | [2]; at 100.0 µM -7% | [3]; at 1.2 µM -4% | [3]; at 3.7 µM -10% | [3]; at 11.0 µM 9% | [3]; at 33.0 µM 29% | [3]; at 100.0 µM 51% | [4]; at 1.2 µM -52% | [4]; at 3.7 µM -45% | [4]; at 11.0 µM -36% | [4]; at 33.0 µM -6% | [4]; at 100.0 µM 50% | [5]; at 1.2 µM -23% | [5]; at 3.7 µM -13% | [5]; [17] -19% | [5]; at 11.0 µM -13% | [5]; at 33.0 µM 14% | [5]; [18] 48% | [5]; at 50.0 µM 63.8% | [5]; at 100.0 µM 30% | [6]; at 1.2 µM -29% | [6]; at 3.7 µM -29% | [6]; [17] -57% | [6]; at 11.0 µM -31% | [6]; at 33.0 µM -27% | [6]; [18] 11% | [6]; at 50.0 µM 22.2% | [6]; at 100.0 µM -15% | [7]; at 1.2 µM -35% | [7]; at 3.7 µM -24% | [7]; at 11.0 µM -30% | [7]; at 33.0 µM -7% | [7]; at 100.0 µM 25% | [8]; [17] -18% | [8]; at 50.0 µM 66.6% | [9]; at 1.2 µM -18% | [9]; at 3.7 µM -25% | [9]; at 11.0 µM -28% | [9]; at 33.0 µM -10% | [9]; at 100.0 µM 13% | [10]; [17] 9% | [10]; [18] 32% | [10]; at 50.0 µM 21.1% | [11]; at 1.2 µM -16% | [11]; at 3.7 µM -8% | [11]; [17] 5% | [11]; at 11.0 µM -15% | [11]; at 33.0 µM 2% | [11]; at 50.0 µM 44.9% | [11]; at 100.0 µM 22% | [12]; at 1.2 µM -1% | [12]; at 3.7 µM -11% | [12]; at 11.0 µM -15% | [12]; at 33.0 µM 13% | [12]; at 100.0 µM 43% | [13]; at 1.2 µM -24% | [13]; at 3.7 µM -23% | [13]; at 11.0 µM -28% | [13]; at 33.0 µM 18% | [13]; at 100.0 µM 63% | [14]; at 1.2 µM 3% | [14]; at 3.7 µM 9% | [14]; at 11.0 µM 5% | [14]; at 33.0 µM 52% | [15]; [17] -8% | [15]; at 50.0 µM 33.5% | [16]; at 1.2 µM -23% | [16]; at 3.7 µM -27% | [16]; at 11.0 µM -29% | [16]; at 33.0 µM 20% | [16]; at 100.0 µM 56%
active: [8]; [18] 70% | [11]; [18] 74% | [14]; at 100.0 µM 76% | [15]; [18] 76%
